Reference: PMC7819943, “Rice protein-binding microarrays: a tool to detect cis-acting elements near promoter regions in rice”
In all, about 39,000 sequences were measured (“fluorescence intensity (a.u.)”: median about 4,300, highest 2% from about 39,000 on). Only a selection was taken, and the highest values are over-represented in it overall.

Target: T1, OsSMF1 (Oryza sativa, UniProt Q6ZLB0 1-436)
T1 sequence: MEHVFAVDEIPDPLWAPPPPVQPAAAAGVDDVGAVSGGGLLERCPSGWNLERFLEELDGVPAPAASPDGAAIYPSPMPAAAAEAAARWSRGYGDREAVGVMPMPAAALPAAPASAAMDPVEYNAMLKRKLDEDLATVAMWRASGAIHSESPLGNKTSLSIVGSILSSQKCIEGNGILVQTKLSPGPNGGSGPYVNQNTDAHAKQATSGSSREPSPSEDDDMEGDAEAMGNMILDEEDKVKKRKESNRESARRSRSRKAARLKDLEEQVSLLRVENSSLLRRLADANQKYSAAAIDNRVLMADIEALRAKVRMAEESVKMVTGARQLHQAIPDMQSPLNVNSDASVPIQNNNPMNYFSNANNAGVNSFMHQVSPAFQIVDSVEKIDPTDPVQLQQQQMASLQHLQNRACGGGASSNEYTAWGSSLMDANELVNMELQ
Experiment: protein-binding microarray (RPBM); PBS, 2% BSA, 51.3 ng/ul salmon testes DNA, 50 uM zinc acetate, 200 nM TF, 25 C, 1 h; high values mean tight binding
Settings: protein: recombinant; tags: N-terminal polyhistidine and DsRed monomer fusion (pET32a); chain copies: 2; label: CyDye5-dUTP incorporated in the synthesized complementary strand; 3' TTTTT single-stranded linker to array surface; dsDNA, one strand shown
Method in brief: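 Binding signal is defined as the fluorescence intensity of each feature in arbitrary units, read on an Axon 4000B scanner. Transcription factors with N-terminal polyhistidine and DsRed fusions came from E. coli BL21-CodonPlus and were purified on Ni–NTA. They were incubated at 200 nM for 1 h at 25 °C on a custom Agilent array that had been made double-stranded with Cy5-dUTP, with 50 µM zinc acetate present, and the array was washed.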

Compared with “TGATACGATGACGTTTGGGTGGTTGGATATATATCATGATCGGAGTCACCTAGTGCAG”, “GGATAAGCACCGACGATTTGGTGGTAGATCTATATGGGTACGGAGTCACCTAGTGCAG” is higher in binding signal: 5350 fluorescence intensity (a.u.) for the first, 48000 fluorescence intensity (a.u.) for the second.

Compared with “ATATAGCATGTCAAGATATTTGGGTGATATGTACTATGTACGGAGTCACCTAGTGCAG”, “ATGATTTATTATGTTCTGCCCTTCTTTGTTGTGACAAAGTCGGAGTCACCTAGTGCAG” is lower in binding signal: 4580 fluorescence intensity (a.u.) for the first, 3900 fluorescence intensity (a.u.) for the second.

Going from “TGCTTTCCTCCCTTTATTACTACATCATGCGCCTTCGTGACGGAGTCACCTAGTGCAG” to “AGCTGGCGGCTGGCGGGTGGTGGTGGTGGCTGGCGGCGGGCGGAGTCACCTAGTGCAG”, the binding signal rises from 3370 fluorescence intensity (a.u.) to 4500 fluorescence intensity (a.u.).

Going from “GAAGAATCGGCCCAACGACCAAGAGGGAGTCAAAATAGACCGGAGTCACCTAGTGCAG” to “ACATCCGAGAGACTAGGCCGACAAATCACCACCGACACGTCGGAGTCACCTAGTGCAG”, the binding signal falls from 22600 fluorescence intensity (a.u.) to 5890 fluorescence intensity (a.u.).

Compared with “CAGTGCCGACTGCCGAGGCAGAGAGGCAGACAAAGTGACACGGAGTCACCTAGTGCAG”, “CCCACCTGTGACTCAGCGAGCCGACTGCCACGTCAGACAACGGAGTCACCTAGTGCAG” is lower in binding signal: 54900 fluorescence intensity (a.u.) for the first, 34400 fluorescence intensity (a.u.) for the second.

Compared with “GTAGAAAGCAGGGATAAAGTATTGGTGGAGATGTCACGCCCGGAGTCACCTAGTGCAG”, “ATCCACGAGGGCAAGCAAGCAAGCAAGCTCCACCTCTCTGCGGAGTCACCTAGTGCAG” is lower in binding signal: 3560 fluorescence intensity (a.u.) for the first, 3220 fluorescence intensity (a.u.) for the second.

First: TTAAATTTGAAACAGTTTGACTTTGACCAGTCAAAGTCTTCGGAGTCACCTAGTGCAG
Second: GTCAAAGTTATAAAAGTTTGACCTCAACTTTGTCCAAAACCGGAGTCACCTAGTGCAG
The binding signal of the first is lower: 8060 fluorescence intensity (a.u.) for the first, 24200 fluorescence intensity (a.u.) for the second.

First: CTTAAAGCAGTTTGACTTTGACCAAAGTCAAAACGTCTTACGGAGTCACCTAGTGCAG
Second: CTGGGCAAAATCTCTCCCATACATACACTACAGCGGCGAACGGAGTCACCTAGTGCAG
The binding signal of the first is higher: 40600 fluorescence intensity (a.u.) for the first, 3290 fluorescence intensity (a.u.) for the second.

First: GGGCGTTGCGGCCGTCACACGTGGTATGGGAGGGCGCCGCCGGAGTCACCTAGTGCAG
Second: TAGTAGTACTATGTAACCGGTACAGTCACCAAAACAGGGTCGGAGTCACCTAGTGCAG
The binding signal of the first is higher: 5820 fluorescence intensity (a.u.) for the first, 5260 fluorescence intensity (a.u.) for the second.

First: CAGTTGACAAATGACAACCGGCACGTTTGCAACATGCAAGCGGAGTCACCTAGTGCAG
Second: CAGTTCTTAAACTTGTAAAGTTGTGTCATATACCACATTACGGAGTCACCTAGTGCAG
The binding signal of the first is lower: 3220 fluorescence intensity (a.u.) for the first, 39600 fluorescence intensity (a.u.) for the second.

Compared with “TTTGCCTACTCATCACCACATGTATAAAGTGTAAACTTTACGGAGTCACCTAGTGCAG”, “GTTTATACCTATAAAGTTTCTATATTAAAAGTTTACGTGTCGGAGTCACCTAGTGCAG” is lower in binding signal: 5240 fluorescence intensity (a.u.) for the first, 3490 fluorescence intensity (a.u.) for the second.

First: CCAAAATTAGCTTCGGTCGGTACAAACACCAGAATTCAGCCGGAGTCACCTAGTGCAG
Second: GTCTCCGATGCCCCGATGCCGCCGCGTCGCTGGCCTGATTCGGAGTCACCTAGTGCAG
The binding signal of the first is lower: 3220 fluorescence intensity (a.u.) for the first, 3390 fluorescence intensity (a.u.) for the second.

Going from “CGGAATGTCTCCGCGGAAGATGCCCAAGGAATCGCCTGGCCGGAGTCACCTAGTGCAG” to “CACCGCCCCATCGATCTCCGCCCGGCCGCCACCAATCTCGCGGAGTCACCTAGTGCAG”, the binding signal falls from 39500 fluorescence intensity (a.u.) to 3310 fluorescence intensity (a.u.).

Compared with “ATTAATAGCAGTGACGTCTTGCACATACTGTATGAGTCATCGGAGTCACCTAGTGCAG”, “TTATCTCCTCATCCATTTTCATCCTCGTCTACATTCACTGCGGAGTCACCTAGTGCAG” is higher in binding signal: 11000 fluorescence intensity (a.u.) for the first, 24600 fluorescence intensity (a.u.) for the second.

Compared with “GAACATATCACATGCTCATATCAAAATTTATAATATTAAACGGAGTCACCTAGTGCAG”, “TCTTTGGTGATGGATAATAACCCGATATAAACAATATAGACGGAGTCACCTAGTGCAG” is higher in binding signal: 35200 fluorescence intensity (a.u.) for the first, 65000 fluorescence intensity (a.u.) for the second.

Compared with “ATAATATAAAACGGATGGATCACATGCTATGAACCTATGACGGAGTCACCTAGTGCAG”, “CATGGATAGGATAATCGTAACAATTATCTAGACAGTGATGCGGAGTCACCTAGTGCAG” is lower in binding signal: 51200 fluorescence intensity (a.u.) for the first, 3140 fluorescence intensity (a.u.) for the second.

Compared with “ATTGGACGATAAAATATTGGACGGTGATTCACCTTTTAGACGGAGTCACCTAGTGCAG”, “AATGTAATAAATTGTAGATGTCATTGCTATGCATGCATGACGGAGTCACCTAGTGCAG” is higher in binding signal: 3170 fluorescence intensity (a.u.) for the first, 3920 fluorescence intensity (a.u.) for the second.

Compared with “ATTATGAGCCATGATTCTCTCATCATGCAATGTCCCAGCACGGAGTCACCTAGTGCAG”, “TATATATGCACCGAGACACATATGAATCATCACACGTCTTCGGAGTCACCTAGTGCAG” is lower in binding signal: 22100 fluorescence intensity (a.u.) for the first, 3550 fluorescence intensity (a.u.) for the second.

Compared with “CGCCGCCTCACCAGCGCCACCTCCACCTCCACCTACGTCTCGGAGTCACCTAGTGCAG”, “TTGCAGCAGAATACTTACCACGACAGAATTTGAGGATCTACGGAGTCACCTAGTGCAG” is higher in binding signal: 3270 fluorescence intensity (a.u.) for the first, 29500 fluorescence intensity (a.u.) for the second.

Going from “AGATCGACCAATGATACACACACAGCATATGAATCCTTTCCGGAGTCACCTAGTGCAG” to “GCATAAATGATGTGTTTCTGAATCCAATTACACACATGATCGGAGTCACCTAGTGCAG”, the binding signal falls from 41400 fluorescence intensity (a.u.) to 5020 fluorescence intensity (a.u.).

Going from “CCAGCATCTGACACATCCTTTCCTAGCTGATCGACTCCATCGGAGTCACCTAGTGCAG” to “AATACCGACGTGTCTAGACCTCAGCGACACACTGGAGCGTCGGAGTCACCTAGTGCAG”, the binding signal rises from 3420 fluorescence intensity (a.u.) to 5000 fluorescence intensity (a.u.).
